Screen size: about 5,500 compounds; about 2,000 (36%) were called active. Roughly 18% stayed inconclusive and do not appear here. No stated cut-off is given here; in the data, active means normalized growth mostly below about 0.91 (no sharp cut-off); inconclusive means no clear call, values can overlap the other calls; inactive means mostly above about 0.92. This is one part of the list.
Experiment: chemical genetic growth profiling, strain panel (AID 1159580);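 further: tested at 20 µM; growth read once vehicle control cultures reached saturation at 30 °C; 1 = growth at the plate median or of vehicle wells; lower values mean less growth of the strain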
Conditions: S. cerevisiae deletion strains, growth OD
[1] = locus YAL013W, strain DEP1, hits give low values
[2] = locus YBR229C, strain ROT2, hits give low values
[3] = locus YDL101C, strain DUN1, hits give low values
[4] = locus YDR150W, strain NUM1, hits give low values
[5] = locus YEL061C, strain CIN8, hits give low values
[6] = locus YGR078C, strain PAC10, hits give low values
[7] = locus YHR030C, strain SLT2, hits give low values
[8] = locus YHR087W, strain rtc3, hits give low values
[9] = locus YJR043C, strain POL32, hits give low values
[10] = locus YJR075W, strain HOC1, hits give low values
[11] = locus YLR039C, strain RIC1, hits give low values
[12] = locus YLR058C, strain SHM2 (second series), hits give low values
[13] = locus YLR085C, strain ARP6, hits give low values
[14] = locus YLR262C, strain YPT6, hits give low values
[15] = locus YML094W, strain GIM5, hits give low values
[16] = locus YMR219W, strain ESC1, hits give low values
[17] = locus YMR263W, strain SAP30, hits give low values
[18] = locus YNL153C, strain GIM3, hits give low values
[19] = locus YNL298W, strain CLA4 (second series), hits give low values
[20] = locus YNL322C, strain KRE1, hits give low values
[21] = locus YNR030W, strain Alg12, hits give low values
[22] = locus YPL055C, strain LGE1, hits give low values
[23] = locus YPL241C, strain CIN2, hits give low values
[24] = locus YPR135W, strain CTF4, hits give low values
[25] = locus YAR019C, strain CDC15, hits give low values
[26] = locus YBL105C, strain PKC1, hits give low values
[27] = locus YBR135W, strain CKS1, hits give low values
[28] = locus YBR136W, strain MEC1, hits give low values
[29] = locus YBR160W, strain CDC28, hits give low values
[30] = locus YDL017W, strain CDC7, hits give low values
[31] = locus YDL028C, strain MPS1, hits give low values
[32] = locus YDL108W, strain KIN28, hits give low values
[33] = locus YDL132W, strain cdc53, hits give low values
[34] = locus YDL214C, strain PRR2, hits give low values
[35] = locus YDR052C, strain DBF4, hits give low values
[36] = locus YDR054C, strain cdc34, hits give low values
[37] = locus YDR226W, strain ADK1, hits give low values
[38] = locus YDR477W, strain SNF1, hits give low values
[39] = locus YER123W, strain YCK3, hits give low values
[40] = locus YER133W, strain GLC7, hits give low values
[41] = locus YFL009W, strain cdc4, hits give low values
[42] = locus YFR003C, strain YPI1, hits give low values
[43] = locus YFR019W, strain FAB1, hits give low values
[44] = locus YFR028C, strain CDC14, hits give low values
[45] = locus YGR040W, strain KSS1, hits give low values
[46] = locus YGR052W, strain FMP48, hits give low values
[47] = locus YGR092W, strain DBF2, hits give low values
[48] = locus YHR079C, strain IRE1, hits give low values
[49] = locus YHR082C, strain KSP1, hits give low values
[50] = locus YHR205W, strain SCH9, hits give low values
[51] = locus YIL147C, strain SLN1, hits give low values
[52] = locus YJL095W, strain BCK1, hits give low values
[53] = locus YJL128C, strain PBS2, hits give low values
[54] = locus YJL157C, strain FAR1, hits give low values
[55] = locus YJR016C, strain ILV3, hits give low values
[56] = locus YJR066W, strain TOR1 (second series), hits give low values
[57] = locus YJR066W, strain TOR1, hits give low values
[58] = locus YKL048C, strain ELM1, hits give low values
[59] = locus YKL067W, strain YNK1, hits give low values
[60] = locus YKL193C, strain SDS22, hits give low values
[61] = locus YKL203C, strain TOR2, hits give low values
[62] = locus YLR113W, strain HOG1, hits give low values
[63] = locus YLR133W, strain CKI1, hits give low values
[64] = locus YLR403W, strain SFP1, hits give low values
[65] = locus YML070W, strain DAK1, hits give low values
[66] = locus YMR001C, strain CDC5, hits give low values
[67] = locus YMR205C, strain PFK2 (second series), hits give low values
[68] = locus YMR277W, strain FCP1, hits give low values
[69] = locus YNL006W, strain LST8, hits give low values
[70] = locus YNL020C, strain ARK1, hits give low values
[71] = locus YNL183C, strain NPR1, hits give low values
[72] = locus YNL207W, strain RIO2, hits give low values
[73] = locus YNL222W, strain SSU72, hits give low values
[74] = locus YNL307C, strain MCK1 (second series), hits give low values
[75] = locus YOL136C, strain PFK27, hits give low values
[76] = locus YOR061W, strain CKA2, hits give low values
[77] = locus YOR119C, strain RIO1, hits give low values
[78] = locus YOR231W, strain MKK1, hits give low values
[79] = locus YOR329C, strain SCD5, hits give low values
[80] = locus YPL031C, strain PHO85, hits give low values
[81] = locus YPL153C, strain RAD53, hits give low values
[82] = locus YPL204W, strain HRR25, hits give low values
[83] = locus YPL209C, strain IPL1, hits give low values
[84] = locus YPL256C, strain CLN2, hits give low values
[85] = locus YPR025C, strain CCL1, hits give low values
[86] = locus YPR106W, strain ISR1, hits give low values
[87] = locus YPR111W, strain DBF20, hits give low values
[88] = strain NNK1, hits give low values
[89] = strain TSCII, hits give low values

Measured: normalized growth

CC1(C)CC(=O)c2c(S(C)(=O)=O)sc(Br)c2C1
inactive: [1] 0.951 | [2] 1.01 | [3] 0.995 | [4] 0.965 | [5] 0.988 | [6] 1.02 | locus YGR229C, strain SMI1, hits give low values 0.981 | [7] 0.921 | [8] 1.02 | [9] 1.03 | [10] 1.03 | locus YKL190W, strain CNB1, hits give low values 0.998 | [11] 0.91 | [12] 1.01 | [13] 0.881 | [14] 0.907 | [15] 0.977 | [16] 0.993 | [17] 0.983 | [18] 1.02 | [19] 0.98 | [20] 1 | [21] 1 | [22] 0.924 | [23] 0.954 | [24] 0.96

N#CCC(=O)c1cccc(CSc2ccccc2Cl)c1
inactive: [25] 0.896 | [26] 0.944 | [27] 0.954 | [28] 0.967 | [29] 0.971 | [30] 0.982 | [31] 0.972 | [3] 0.974 | [32] 0.966 | [33] 0.977 | [35] 0.976 | [36] 0.987 | [37] 0.964 | [41] 0.983 | [42] 0.982 | [44] 0.965 | [47] 1.03 | [50] 0.992 | [51] 0.968 | [53] 1.04 | [55] 0.987 | [58] 0.937 | [60] 0.978 | [64] 1 | [66] 0.976 | [67] 0.812 | [68] 0.973 | [71] 0.584 | [72] 0.966 | [73] 0.961 | [74] 1.04 | [79] 0.969 | [83] 0.966 | [85] 0.972 | [86] 0.996 | [87] 0.968 | [88] 0.971 | [89] 0.973
active: [34] 0.617 | [38] 0.417 | [39] 0.243 | [40] 0.639 | [43] 0.31 | [45] 0.456 | [46] 0.473 | [7] 0.114 | [48] 0.209 | [49] 0.293 | [52] 0.213 | [54] 0.42 | [56] 0.313 | [57] 0.353 | [59] 0.59 | [61] 0.529 | [62] 0.56 | [63] 0.512 | [65] 0.405 | [69] 0.319 | [70] 0.437 | [75] 0.382 | [76] 0.553 | [77] 0.504 | [78] 0.43 | [80] 0.189 | [81] 0.21 | [82] 0.162 | [84] 0.343

O=C(Nc1ccccc1SCc1cccc(C(F)(F)F)c1)c1c(F)cccc1Cl
inactive: [1] 1 | [2] 1.03 | [3] 1 | [4] 1.01 | [5] 1.03 | [6] 1.02 | [7] 1.01 | [8] 0.998 | locus YJL187C, strain SWE1, hits give low values 1.02 | [9] 0.988 | [10] 0.998 | [11] 1.04 | [12] 1.01 | [13] 0.986 | [14] 0.984 | [15] 1 | [16] 1.02 | [17] 0.991 | [18] 1.02 | [19] 1.04 | [20] 1.02 | [21] 0.984 | locus YOL006C, strain TOP1, hits give low values 0.963 | [22] 1.02 | [23] 1.01 | [24] 0.942

CC(O)(CNCc1ccc(Cl)cc1)CSc1ccccc1Cl (stereo not given)
inactive: [25] 0.977 | [26] 0.984 | [27] 0.99 | [28] 0.975 | [29] 0.998 | [30] 0.992 | [31] 0.972 | [3] 0.985 | [32] 0.987 | [33] 0.994 | [34] 0.959 | [35] 1 | [36] 0.988 | [37] 0.98 | [38] 0.952 | [39] 0.862 | [40] 0.952 | [41] 0.99 | locus YFL029C, strain CAK1, hits give low values 0.962 | [42] 0.986 | [43] 0.9 | [44] 0.985 | [45] 0.927 | [46] 1.08 | [47] 0.796 | [7] 0.938 | [48] 1 | [49] 1.03 | [50] 1.02 | [51] 0.978 | [52] 1.02 | [53] 1 | [54] 0.973 | [55] 0.991 | [56] 0.875 | [57] 0.998 | [58] 0.98 | [59] 0.971 | locus YKL101W, strain HSL1, hits give low values 0.963 | [60] 0.985 | [61] 0.981 | [62] 1.07 | [63] 0.976 | [64] 0.963 | [65] 0.974 | [66] 0.982 | [67] 0.977 | [68] 0.99 | [69] 0.997 | [70] 0.991 | locus YNL161W, strain CBK1, hits give low values 0.991 | [71] 1.02 | [72] 0.994 | [73] 0.985 | [74] 0.897 | locus YOL078W, strain AVO1, hits give low values 0.99 | [75] 0.975 | [76] 0.964 | [77] 0.928 | [78] 1.02 | [79] 0.992 | [80] 0.955 | [81] 0.951 | [82] 0.923 | [83] 0.984 | [84] 1.01 | [85] 0.988 | [86] 1 | [87] 0.998 | [88] 1 | [89] 0.987

— PubChem BioAssay AID1159580 (chemical genetic matrix, 2015)
